HepG2 tox: kills HepG2 cells in TGF-b inhibitor counter-screen | 410,000 tested, 0.76% active | HepG2 CAGA-GFP viability, ATP luminescence, 18 h | AID 588856 | Potency, µM (series often up to 46.1 µM), hits mostly cytotoxic
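HepG2 CAGA-GFP cells (1000/well, DMEM with 1% FBS) received compound, then TGF-beta at 500 pg/mL final, and were incubated 18 hours at 37 degrees C. Viability was read by CellTiter-Glo luminescence. Media-only wells were set as complete cell-killing and DMSO as no toxicity.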
HT1080-NT tox: kills 2HG-producing HT-1080-NT fibrosarcoma cells | HT-1080-NT fibrosarcoma viability, CellTiter-Glo ATP luminescence, 48 h | Potency, µM (highest dose often 46.1 µM), most hits filed as cytotoxic | 360,000 tested, 1.6% active;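 note: NT is the 2HG producing partner of a matched IDH1 knockdown line; nearly all actives have a fitted effect of over 55% in size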
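Toxicity toward the 2HG-producing NT line was scored as %Activity, normalised to DMSO and no-cell wells, from CellTiter-Glo luminescence after 48 hours' treatment.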
HT1080 IDH1KD tx: toxicity to HT-1080 IDH1 knockdown cells (counter line) | HT-1080 IDH1 knockdown viability, ATP luminescence, 48 h | Potency, µM (doses to about 46.1 µM), hits mostly cytotoxic | 360,000 tested, 2% active
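IDH1KD HT-1080 cells, 750/well, RPMI + 5% FBS; compound pinned after 2 h settling; 48 h, 37 °C; CellTiter-Glo luminescence; % activity normalised to DMSO and no-cell wells; curves fitted, classed by r2 and efficacy.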
ATXN2 expr inh: ATXN2 expression inhibition. HEK-293 ATXN2-luciferase reporter, luminescence, 24 h. Potency, µM (doses to about 57 µM), most hits filed as inhibitors. 360,000 tested, 0.72% active; note: nearly all actives have a fitted effect of over 55% in size
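ATXN2-luciferase reporter cells (luciferase flanked by upstream and downstream ATXN2 gene portions) were treated 24 h at 37 °C with compounds at up to 57 uM. SteadyGlo luminescence gave expression; GF-AFC fluorescence gave viability.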
TGFb inhibitor: TGF-b pathway inhibition; HepG2 CAGA-GFP TGF-b/SMAD3 reporter, GFP fluorescence, 18 h; TGF-beta stimulated, 500 pg/mL final; Potency, µM (series often up to 46.1 µM), most hits filed as inhibitors; 410,000 tested, 1.2% active; AID 588855; note: nearly all actives have a fitted effect of over 65% in size
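First, reporter cells (HEPG2 CAGA-GFP) rested 2 h at 37 degrees C. Next, compounds were pinned in and TGF-beta added to 500 pg/mL final. After 18 h, GFP was imaged per cell and summed per well.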
S2 tox: viability counter-screen for ATXN expression inhibitors | S2 cells (HEK-293 line with an ATXN2-luciferase reporter) viability, CellTiter-Fluor protease fluorescence, 24 h | 400,000 tested, 0.49% active | Potency, µM (series often up to 56.7 µM), actives largely listed as cytotoxic; note: nearly all actives have a fitted effect of over 40% in size
Numbers stand for hits; - = inactive; ? = inconclusive; . = no result shown; [ ] = dose if it differs, or a comment. Shown are actives, neighbours in structure and some others; about 3.9% of the full set was active somewhere. Calls come from the whole dose curve; as a rule, active = well fitted curve in the direction sought with a large enough effect; inconclusive = small, poorly fitted or top-dose-only effect, or another doubt; inactive = no such curve, though single readings can be large; an effect the other way counts as inactive or inconclusive.

SMILES	HepG2 tox	HT1080-NT tox	HT1080 IDH1KD tx	ATXN2 expr inh	TGFb inhibitor	S2 tox
O=C(O)c1cccc(NC(=O)c2ccccc2)c1	-	-	-	-	-	-
N#CC1=C(SCC(=O)c2ccccc2)NC2=C(C(=O)CCC2)C1c1ccco1 (stereo not given)	-	?	4.6µM	-	-	?
O=C(NCCCNc1nc(Nc2cccc(NC(=O)N3CCCC3)c2)ncc1I)c1cccs1	.	.	.	14µM	.	.
CCc1ccccc1NC(=O)Cn1cccc1C1=NC(c2ccccc2)CO1 (stereo not given)	-	?	16µM	-	-	-
Cc1cccc(C)c1OCCNC(=O)C(=O)NCc1ccco1	-	1.6µM	2.6µM	-	-	-
CN1c2ccc(Cl)cc2C(=O)NC1c1ccc([N+](=O)[O-])s1 (stereo not given)	-	?	23µM	-	?	-
CSc1nc(NCC(C)O)c2c3c(sc2n1)CN(C)CC3 (stereo not given)	-	-	-	.	-	-
O=C(NCCc1nnc2n1CCN(Cc1ccc(F)c(F)c1)CC2)c1ccoc1	.	.	.	.	.	-
COc1cccc(NC(=O)c2nc(S(C)(=O)=O)ncc2Cl)c1	-	5.17µM	8.2µM	?	15.8µM	?
Cc1ccc(N(C(=O)CCl)C(C(=O)NC2CCCCC2)c2cccnc2)cc1C (stereo not given)	-	1.6µM	1.6µM	3.2µM	?	2.8µM
CCCOC(=O)Nc1nc2ccccc2o1	-	-	-	-	-	-
O=C(N/N=C/c1ccc(O)c(O)c1O)/C(=C/c1ccc([N+](=O)[O-])cc1)NC(=O)c1ccccc1	-	?	15µM	-	-	?
COc1cc(C)ccc1OCCSc1nc2ccc(NC(C)=O)cc2s1	-	.	.	-	-	-
Cc1cc(NC(=O)CSc2cn(CCNC(=O)c3ccc(Cl)cc3)c3ccccc23)no1	-	-	-	-	-	19µM
COC(=O)/C(=C\c1ccc(O)cc1)c1nc2ccccc2[nH]1	-	-	-	.	-	-
COC(=O)c1ccc(CN2CCC3(CCC(CNC(=O)c4ccco4)O3)CC2)cc1 (stereo not given)	.	.	.	.	.	-
CCCNC(=O)c1nnsc1S(=O)(=O)c1ccc(Cl)cc1	18µM	13µM	?	-[11.3 µM]	?	?
CCCn1c(CCC(=O)Nc2cc(Cl)c(OC)cc2OC)nc2cccnc21	-	.	.	-	-	?
COc1ccc(CCc2cc(OC)c(OC)c(OC)c2)cc1	-	1.64µM	?	-	?	-
O=C(Nc1ccc2c(c1)CCC2)c1cnn2c1NC(c1ccco1)CC2C(F)(F)F (stereo not given)	-	?	23.1µM	-	-	-
O=C(CSc1nc2c(c(=O)[nH]1)CCCC2)Nc1ccccc1C(F)(F)F	-	.	.	-	-	-
CCC(=C(c1ccc(OC)cc1)c1ccc(OC)cc1)c1cn(CC(O)CN2CCN(C)CC2)c2ccccc12 (stereo not given)	13µM	-	-	?	?	.
COc1cc(NC(=O)CSc2nc(C3CC3)nc3ccccc23)cc(OC)c1	-	13µM	?	?	-	-
COc1ccc(-c2ccc(C(=O)NCC3Cc4cccc(-c5nc(C)cnc5C)c4O3)o2)cc1 (stereo not given)	.	.	.	.	.	-
COc1ccc(CN2CCOc3ccc(CN4CCCCC4CO)cc3C2)c(OC)c1 (stereo not given)	.	.	.	.	.	-
SMILES	HepG2 tox	HT1080-NT tox	HT1080 IDH1KD tx	ATXN2 expr inh	TGFb inhibitor	S2 tox
Cc1ccc(-c2nnc(SCC(=O)Nc3ccccc3F)o2)cc1	-	13µM	21µM	-	-	-
O=C(NCc1cccs1)c1ccc(CSc2nc3ccncc3n2Cc2ccccc2F)cc1	-	.	.	-	8.91µM	-
N/C(=N\S(=O)(=O)c1cccs1)c1ccccc1	-	-	-	-	-	-
CC1CCN(c2ccc(-c3cccc(NC(=O)C(F)(F)F)c3)nn2)CC1	20µM	?	?	?	-	-
O=S1(=O)c2ccc(Br)cc2N2CCC[C@H]2CN1Cc1ccccc1	-	?	5.8µM	-	?	-
Clc1ccc(-c2noc(-c3cccnc3NCc3ccco3)n2)cc1	-	.	.	-	-	-
COc1ccc(-n2nnnc2SCC(=O)c2cccc(OC)c2)cc1	-	22µM	-[9.24 µM]	-	?	-
Cc1cc(C(=O)Nc2ccccc2-c2nc(CNC(=O)C3COc4ccccc4O3)c(C)o2)c(C)o1 (stereo not given)	.	.	.	.	.	-
Cc1cc(Br)c(OCc2ccc(C(=O)N/N=C/c3ccc[nH]3)cc2)c(Br)c1	-	0.82µM	1.03µM	-	1.12µM	?
CN1CCN(CC(O)COc2ccccc2)CC1 (stereo not given)	-	-	-	-	-	-
COc1ccc(OC)c(S(=O)(=O)Nc2ccc3c(c2)C(=O)OC3)c1	-	18µM	21µM	-	-	-
N/C(Cc1ccc([N+](=O)[O-])cc1)=N\OC(=O)c1ccc2ccccc2c1	-	18.4µM	?	-	-	-
CCN(CC)c1nn2c(=O)c(C(=O)NCc3cccc(OC)c3OC)cnc2s1	-	.	.	.	-	.
CC(=O)NC(Cc1ccccc1)C(=O)OCC(=O)c1ccc(Cl)cc1 (stereo not given)	-	-	-	-	-	-
Cc1ccc(SCC(=O)OCC(=O)N(CCC#N)c2ccccc2)cc1C	-	-	-	-	-	-
COc1ccc(C(=O)Nc2ccccc2-c2nc(-c3ccc(OC)cc3)no2)cc1	-	.	.	-	-	-
Cc1ccc(-c2csc(NC(=O)CSc3nc4ccccc4[nH]3)n2)cc1	-	-	-	-	?	-
O=C(Nc1nc(-c2ccccn2)cs1)Nc1ccc(F)cc1F	-	?	?	14.1µM	?	?
O=C(CSc1ncccc1C(=O)Oc1ccccc1Cl)Nc1ccccc1Cl	-	.	.	.	-	.
COc1ccc(C(=O)N2CCN(c3nc4c(C)c(Cl)ccc4s3)CC2)c(OC)c1	11µM	.	.	-	?	-
Cc1nc(N2CCN(C)CC2)c2nnn(Cc3ccccc3)c2n1	.	-	-	.	.	.
CCCCCCCCCC(=O)N[C@H](CN1CCOCC1)[C@H](O)c1ccccc1	-	16.4µM	?	-	-	-

Assay outcomes (PubChem BioAssay)
